The source of these data is PubChem BioAssay.

Test [1] in a line: resazurin metabolic signal in HepG2 cells – cell-based, resazurin fluorescence, 24 h, PK04 Diversity Set, profiling panel (AID 1172). Also: test concentration not given here. Particulars: HepG2 viability, higher = more signal. A general note: Alamar Blue is a resazurin reagent that responds to reducing activity.
Test [2] in a line: budding yeast growth changes without added modifier – OD600, strain BY4716, 24 h, basal condition, primary screen (AID 1173). Particulars: S. cerevisiae BY4716 growth, OD600, 24 h; higher = more signal, called active from +8 up or from −8 down.
A short description of test [3]: viability profiling in MM1S myeloma cells – cell-based, resazurin fluorescence, basal, 24 h, PK04 Diversity Set, profiling panel (AID 1174).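 Also: MM1S multiple myeloma cell line; test concentration not given here.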 Particulars: higher = more signal, called active from +8 up or from −8 down.
Test [4] deals with Dihydroorotate dehydrogenase (quinone), mitochondrial (Plasmodium falciparum (isolate 3D7)) (UniProt Q08210). The test is described as follows: inhibition of P. falciparum DHODH – biochemical, C-terminal His tag, absorbance 600 nm, primary screen (AID 1175).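 Also: recombinant parasite enzyme with a five histidine tag at its C terminus; test concentration not given here.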 Particulars: PfDHODH enzyme, DCIP absorbance 600 nm; higher = more signal, called active from +8 up or from −8 down.
Test [5] in a line: inhibition of PAO1 biofilm formation – strain PAO1, LB-PBS medium, absorbance 600 nm, primary screen (AID 1176). Also: test concentration not given here. Particulars: P. aeruginosa PAO1 growth/biofilm, A600, 12 h; higher = more signal.
Test [6] in a line: growth modulation of vineyard yeast isolate – strain RM11-1a, OD600, basal, 24 h, primary screen (AID 1177).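 Also: cultures grown under basal conditions with no added stressor; test concentration not given here.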 Particulars: S. cerevisiae RM11-1a growth, OD600, 24 h; higher = more signal, called active from +8 up or from −8 down.
A short description of test [7]: growth of efflux-deficient E. coli DRC39 – strain DRC39, OD650, 24 h, E. coli filamentation inducers, primary screen (AID 1178).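 Also: growth measured as culture turbidity by optical density at 650 nm; test concentration not given here.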 Particulars: E. coli DRC39 acrAB, higher = more signal, called active from +8 up or from −8 down.
A short description of test [8]: growth of efflux-deficient E. coli DRC39 – strain DRC39, OD650, 48 h, E. coli filamentation inducers, primary screen (AID 1179).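 Also: screen aims at cell division blockers that make cells filament.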 Particulars: E. coli DRC39 delta-acrAB growth, higher = more signal, called active from +8 up or from −8 down.
Test [9] can be described thus: viability profiling in RPMI8226 myeloma cells – cell-based, resazurin fluorescence, basal, 24 h, PK04 Diversity Set, profiling panel (AID 1180).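 Also: RPMI8826 multiple myeloma cell line at 5000 cells per well; test concentration not given here.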 Particulars: higher = more signal.
Test [10] concerns the target E3 ubiquitin-protein ligase XIAP (Homo sapiens) (UniProt P98170). The test is described as follows: small molecules binding XIAP protein – biophysical, small-molecule microarray, fluorescence 635 nm, primary screen (AID 1181).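 Also: score merges 667 nm emission and signal to noise over triplicate slides.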 Particulars: higher = more signal.

The source made the active and inactive calls. Unless noted, no rule for the calls is given here.

Sequence of E3 ubiquitin-protein ligase XIAP (Homo sapiens) (P98170 whole entry, looked up): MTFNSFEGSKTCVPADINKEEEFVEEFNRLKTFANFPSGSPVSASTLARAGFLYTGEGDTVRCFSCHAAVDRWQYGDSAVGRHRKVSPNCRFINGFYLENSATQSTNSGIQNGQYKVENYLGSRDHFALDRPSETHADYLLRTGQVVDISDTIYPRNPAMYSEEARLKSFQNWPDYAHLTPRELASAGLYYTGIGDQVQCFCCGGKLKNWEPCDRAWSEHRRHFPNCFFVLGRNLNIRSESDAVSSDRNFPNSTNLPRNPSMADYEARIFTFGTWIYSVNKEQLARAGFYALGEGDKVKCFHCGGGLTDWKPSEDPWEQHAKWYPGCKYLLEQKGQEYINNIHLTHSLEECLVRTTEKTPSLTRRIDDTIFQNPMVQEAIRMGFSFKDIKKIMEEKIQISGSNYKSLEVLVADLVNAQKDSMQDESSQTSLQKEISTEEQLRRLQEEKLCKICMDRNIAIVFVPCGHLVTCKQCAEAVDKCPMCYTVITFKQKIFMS
Sequence of Dihydroorotate dehydrogenase (quinone), mitochondrial (Plasmodium falciparum (isolate 3D7)) (Q08210 whole entry, looked up): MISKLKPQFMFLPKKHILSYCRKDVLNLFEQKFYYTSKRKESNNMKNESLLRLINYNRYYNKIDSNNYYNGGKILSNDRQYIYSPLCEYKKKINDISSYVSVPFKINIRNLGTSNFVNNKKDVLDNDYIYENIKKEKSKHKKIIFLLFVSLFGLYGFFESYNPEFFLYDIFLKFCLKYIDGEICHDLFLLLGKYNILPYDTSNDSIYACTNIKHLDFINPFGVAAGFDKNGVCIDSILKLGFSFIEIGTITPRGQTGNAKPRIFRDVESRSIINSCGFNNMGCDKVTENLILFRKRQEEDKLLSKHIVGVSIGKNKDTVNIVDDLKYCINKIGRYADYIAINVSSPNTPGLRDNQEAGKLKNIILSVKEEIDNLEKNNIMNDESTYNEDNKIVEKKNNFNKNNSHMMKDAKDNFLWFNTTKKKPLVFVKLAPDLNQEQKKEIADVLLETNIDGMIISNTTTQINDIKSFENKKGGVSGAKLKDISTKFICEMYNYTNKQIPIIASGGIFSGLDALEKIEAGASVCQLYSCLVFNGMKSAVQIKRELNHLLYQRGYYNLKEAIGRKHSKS

As for `CC(C)=NOCc1ccc(-c2cc(-c3ccccc3)no2)cc1`, the z-score in test [1] is -0.503; in [2], 0.288 (inactive); in [3], -0.284 (inactive); in test [5], -0.446 (inactive); in test [6] it was -0.194 (inactive); in [7], 0.302 (inactive). The z-score in test [8] was 0.387 (inactive); in test [9] it was -0.424. Moreover, the composite z-score in test [4] was 0.21 (inactive); in test [10] it was 0.103.
Turning to `O=C1[C@H]2[C@H]3[C@H](O)[C@H](O)CC(=NO[C@@H]4O[C@H](CO)[C@@H](O)[C@H](O)[C@H]4O)[C@@H]3CC[C@H]2C(=O)N1c1ccc(F)cc1F`, the z-score is 0.662 in test [1]; -0.767 (inactive) in test [2]; 0.412 (inactive) in test [3]; -0.118 (inactive) in test [5]; -0.815 (inactive) in test [6]; 0.789 (inactive) in [7]. For the same molecule, the z-score in test [8] is 0.391 (inactive); in test [9], 0.741. For the same molecule, the composite z-score in test [4] is -1.39 (inactive); in test [10], -0.313.
As for `C#CCCCON=C1C[C@@H](O)[C@@H](O)[C@@H]2[C@@H]3C(=O)N(CCC(=O)OCC)C(=O)[C@@H]3CC[C@@H]12`, the z-score was -0.0517 in [1]; -0.395 (inactive) in test [2]; -1.01 (inactive) in [3]; -0.0485 (inactive) in test [5]; -0.538 (inactive) in [6]; 0.122 (inactive) in [7]. Besides, the z-score in test [8] was 0.529 (inactive); in [9], -0.739. For the same molecule, the composite z-score in [4] is 0.175 (inactive); in [10] it was -0.212.
In the case of `[N-]=[N+]=Nc1ccccc1C[C@@]1(C(N)=O)N=C(c2ccc(OCCCO)cc2)O[C@@H]1c1ccccc1`, the z-score is -0.501 in [1]; -1.86 (inactive) in test [2]; -0.6 (inactive) in test [3]; 0.218 (inactive) in [5]; -0.364 (inactive) in test [6]; 0.289 (inactive) in test [7]. For the same molecule, the z-score is -1.01 (inactive) in [8] and -0.652 in test [9]. In addition, the results for the composite z-score in test [4] and in [10] were -0.684 (inactive) and -0.0344, respectively.
As for `O=C1[C@H]2[C@H]3[C@H](O)[C@H](O)CC(=NO[C@@H]4O[C@H](CO)[C@@H](O)[C@H](O)[C@H]4O)[C@H]3CC[C@H]2C(=O)N1Cc1ccccc1`, the z-score is 0.835 in test [1]; -0.816 (inactive) in test [2]; -0.183 (inactive) in [3]; -0.0728 (inactive) in [5]; -1.1 (inactive) in test [6]; -0.395 (inactive) in test [7]. Also, the z-score in [8] is 0.355 (inactive); in test [9] it was 0.797. Also, the composite z-score in test [4] was -0.592 (inactive); in [10] it was 0.0153.
As for `CCOC(=O)[C@H](Cc1ccccc1)NC(=O)CCC1CC(OC(=O)NCc2ccc3c(c2)OCO3)CC2(CCCC(COC(=O)NCc3cccc(C(F)(F)F)c3)O2)O1` (stereo not given in full), the z-score in [1] is -0.302; in [2] it was -1.17 (inactive); in test [3] it was 1.12 (inactive); in test [5], -0.813 (inactive); in test [6], 0.234 (inactive); in [7], -1.21 (inactive). For the same molecule, the results for the z-score in [8] and in [9] were -0.793 (inactive) and 0.352, respectively. The composite z-score in test [4] was -2.76 (inactive); in test [10], 0.309.
`CC(C)=CCCC(C)=CCON=C1[C@H]2CCn3c(=O)n(Cc4cc5c(cc4Cl)OCO5)c(=O)n3[C@H]2[C@H](O)[C@@H]2O[C@H]12`: the z-score in [1] is -0.594; in test [2], -0.696 (inactive); in test [3], -0.738 (inactive); in [5] it was -0.471 (inactive); in test [6], -0.537 (inactive); in test [7], -0.464 (inactive). Moreover, the results for the z-score in test [8] and in test [9] were -0.72 (inactive) and -0.357, respectively. The composite z-score is 0.207 (inactive) in [4] and -0.224 in [10].
In the case of `O=C1O[C@@H](c2ccccc2)[C@@H](c2ccccc2)N2[C@@H](c3ccc(OCCO)cc3)[C@]3(C(=O)Nc4ccc(C#CCCO)cc43)[C@@H](C(=O)N3CCCCCCC3)[C@H]12`, the z-score in test [1] was 0.0125; in test [2], -0.355 (inactive); in test [3], 0.605 (inactive); in test [5], 1.72 (inactive); in test [6], 1.17 (inactive); in [7], -0.515 (inactive). Also, the figures for the z-score in test [8] and in test [9] were 0.543 (inactive) and 1.55, respectively. For the same molecule, the composite z-score is 0.221 (inactive) in test [4] and 0.733 in test [10].
With `CCN1C(=O)[C@H]2[C@H]3[C@H](O)[C@H](O)CC(=NOCc4ccccc4)[C@@H]3CC[C@H]2C1=O`, the z-score in test [1] is -0.113; in test [2], -1.73 (inactive); in test [3], -2.61 (inactive); in test [5], 0.659 (inactive); in [6], -2.27 (inactive); in test [7], -0.717 (inactive). In addition, the z-score is -0.353 (inactive) in test [8] and -1.89 in [9]. The composite z-score is -2.05 (inactive) in [4] and -0.0302 in test [10].
Turning to `C=COC[C@H]1CN2[C@@H](CC[C@@H](C)[C@@H]2c2ccc(Br)cc2)C(=O)O1`, the z-score in test [1] was 0.524; in test [2], -3.11 (inactive); in test [3] it was 0.255 (inactive); in test [5], 0.523 (inactive); in test [6] it was -2.06 (inactive); in [7], 0.0556 (inactive). For the same molecule, the z-score in test [8] was -0.848 (inactive); in [9] it was -0.555. In addition, the composite z-score in [4] was -0.613 (inactive); in test [10] it was -0.209.
Regarding `CCCC[C@@H](O)C1=C(C)C[C@H]2C(=O)N(Cc3ccccc3)C(=O)[C@H]2[C@H]1CO`, the z-score in test [1] is -0.31; in [2], -3.87 (inactive); in [3] it was -0.327 (inactive); in test [5], 0.27 (inactive); in [6] it was 0.161 (inactive); in test [7] it was 0.11 (inactive). Also, the z-score in test [8] is 0.183 (inactive); in test [9] it was -0.287. The composite z-score was -2.65 (inactive) in [4] and -0.0911 in test [10].
With `C=CCOC(=O)[C@H]1[C@@H]2C(=O)O[C@@H](c3ccccc3)[C@@H](c3ccccc3)N2[C@@H](c2ccc(OCCOC(=O)[C@H]3C[C@H]4C(=O)N[C@@H](Cc5ccccc5)C(=O)N4[C@H]3c3ccc(O)cc3)cc2)[C@]12C(=O)Nc1ccccc12`, the z-score is 0.696 in test [1]; 1.32 (inactive) in test [2]; 1.17 (inactive) in test [3]; 2.64 (inactive) in test [5]; 1.71 (inactive) in test [6]; -0.38 (inactive) in test [7]. For the same molecule, the figures for the z-score in test [8] and in test [9] were 0.124 (inactive) and 1.74, respectively. Further, the figures for the composite z-score in test [4] and in test [10] were -0.869 (inactive) and 0.0015, respectively.
